In PubChem BioAssay (NCI):
This is part of a sample that, as a whole, favours compounds with a hit. Of some 83,000 tested, about 20% had one in any assay.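 A percent growth of 40 corresponds to 60% growth inhibition; 0 means no net growth; -100 means all cells died. Active threshold: below 10.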 Unmarked numbers belong to inactive results. Activity calls are given as the source filed them.

Experiments:
Assay in all cases: NCI-60 one-dose screen, 48 h (100 = growth as untreated, 0 = no growth, -100 = all killed)
Conditions in all cases: 10 µM unless noted
[1] = test system: SR leukemia
[2] = test system: RPMI-8226 leukemia
[3] = test system: OVCAR-5 ovarian
[4] = test system: OVCAR-4 ovarian
[5] = test system: IGROV1 ovarian
[6] = test system: OVCAR-3 ovarian
[7] = test system: HS 578T breast
[8] = test system: NCI/ADR-RES ovarian
[9] = test system: T-47D breast
[10] = test system: BT-549 breast
[11] = test system: MDA-MB-435 melanoma
[12] = test system: SW-620 colon
[13] = test system: MCF7 breast
[14] = test system: HCT-116 colon
[15] = test system: HCC-2998 colon
[16] = test system: KM12 colon
[17] = test system: OVCAR-8 ovarian
[18] = test system: SK-OV-3 ovarian

SMILES | growth [1] | growth [2] | growth [3] | growth [4] | growth [5] | growth [6] | growth [7] | growth [8] | growth [9] | growth [10] | growth [11] | growth [12] | growth [13] | growth [14] | growth [15] | growth [16] | growth [17] | growth [18]
N=C(N)c1ccc(-c2cc(Cl)cc(Cl)c2)cn1 | 55% | 82.8% | 89.4% | 97.1% | 89.1% | 97.4% | 87.2% | 94.2% | 83.7% | 94.5% | 56.7% | 82.6% | 75.9% | 92% | 67.5% | 89.8% |  | 
COc1ccc(S(=O)(=O)NCCCNc2nccc(-n3ccc4cccnc43)n2)cc1 | 90.7% |  | 100% | 81.5% | 103% | 98.8% | 92.3% | 91.1% | 78.2% |  | 98.4% | 113% | 98.7% | 105% | 111% | 94.6% | 92.7% | 119%
CC(C)(C)n1cc(-c2ccnc(NCCNS(=O)(=O)c3ccc(F)cc3)c2)c(-c2cccc(O)c2)n1 | 25.5% |  | 68.6% | 56.2% | 68.9% | 70.5% | 60.3% | 61.7% | 23.7% |  | 64.7% | 11% | 28.5% | 37.3% | 31.2% | 36.1% | 62.4% | 79.3%
Clc1cc(Cl)c2nc(-c3ccc(-c4ccc(/C=N/NC5=NCCN5)cc4)s3)cn2c1 | 11.2% | 37.6% | 104% | 85.6% | 84.3% | 97.9% | 86.6% | 97.7% | 79.6% | 90.9% | 99.3% | 79.2% | 57.8% | 86.3% | 105% | 93% |  | 
COc1cccc(-c2nc3sccn3c2-c2ccnc(NCCCNS(=O)(=O)c3ccc(F)cc3)c2)c1 | 45.2% | -25.1% (active) | 83.6% | 30.2% | 29.7% | 35.8% | 63.7% | 10.2% | -3.13% (active) | 13% | 19.1% |  | 31.8% | 25.5% | 61.5% | 21% |  | 74.8%
Cc1ccc(-c2cc3nc(C(Cl)Cl)nc(-c4cccnc4)n3n2)cc1 | 14.6% | 16.5% | 24.2% | 9.57% (active) | 33.6% | -40.7% (active) | 28.3% | -3.44% (active) |  | 73.4% | 1.09% (active) | 0.933% (active) | 41.5% | 6.32% (active) |  | -35.4% (active) |  | 
CC12CCC3C4(C)COC(c5ccccc5Cl)OC4CCC3(C)C1CC(C1=CCOC1=O)O2 (stereo not drawn) | 28% |  | 91.3% | 31.2% | 82.9% | 64.4% | 76.1% | 63.2% | 31.1% |  | 54.2% | 84.7% | 46.6% | 40.5% | 77.4% | 59.9% | 65.1% | 94.5%
COc1ccc2c(c1)[nH]c(=O)c1c3cc(C)c(C)cc3cn21 | 31.9% | -32.2% (active) | 28.8% | 42.4% | -21.7% (active) |  |  | 8.27% (active) | -24.4% (active) | 0.0621% (active) | -60.8% (active) | -52.8% (active) | 3.58% (active) | -35.9% (active) | 15.7% | -87.7% (active) |  | 43.3%
CCC1=CCC[C@@]2(C)CCC[C@@]3(C)CCCC(C)(C)[C@]1([O-])[O+]32 | 112% | 97.9% | 104% | 85.1% | 105% | 111% | 92.8% | 106% |  | 101% | 103% | 101% | 98.8% | 102% | 104% | 110% |  | 107%
CCCCCCCCCCCCNC(=O)[C@H]1CSC(c2cc(Br)cs2)N1 (stereo partly drawn) | -31.3% (active) | 37.7% | 9.52% (active) | -72.4% (active) | -54.1% (active) | -50.8% (active) | -41.2% (active) | -22.3% (active) | 39.4% | -58.4% (active) | -90.3% (active) | -34.2% (active) |  | -82% (active) | 54.3% | -55.3% (active) |  | -42.5% (active)
O=C(NCCNc1nccc(-n2ccc3cccnc32)n1)c1ccc(C(F)(F)F)cc1 | 105% |  | 106% | 100% | 103% | 109% | 106% | 105% | 102% |  | 99.9% | 103% | 95.6% | 100% | 120% | 100% | 103% | 99.7%
COc1ccc(-c2ccc(C)n2-c2ccc(-c3nc4cc(Cl)ccc4s3)cc2)cc1 | 76.9% |  | 74.6% | 84.8% | 54.9% | 109% | 103% | 95.8% |  | 116% | 95.1% | 103% | 48.3% | 97.4% | 92.3% | 89.1% | 104% | 96.7%
O=C(NCc1cn(Cc2cccc(Oc3ccccc3)c2)nn1)c1cccnc1Nc1ccc(F)cc1 | 28.3% |  | 89.3% | 86.1% | 79.4% | 35.9% | 76.7% | 31.7% | 83.1% | 86.6% | -11.7% (active) |  | 24% | 32.8% | 62.7% | 34.4% | 67.2% | 52.2%
ClC(Cl)c1nc(-c2ccccc2)nc2cc(-c3ccccc3)nn12 | 90.7% | 17.3% | 121% | 63.4% | 67% | -9.5% (active) | 63% | 54.6% | 24.2% | 93.3% | 94.2% |  | 47.9% | 29.7% | 88.9% | 37.3% |  | 
COc1ccc2c(c1)C(c1cc(OC)c3c(c1)OCO3)C1=C(COC1=O)N2 (stereo not drawn) | 6.1% (active) | 22.1% |  | 41.2% | 28.8% | -44% (active) | 21% | 2.82% (active) | 52.4% | 23.4% | -13.5% (active) | 23.3% | 16.2% | 12.7% | 10.6% | 9.2% (active) |  | 16.2%
O=C1NC(=C(Cl)Cl)/C(=N/S(=O)(=O)N2CCC(C3(C(F)(F)F)N=N3)CC2)N1 | 13.3% | 23.9% | 105% | 98.1% | 43.5% | 40% | 95.8% | 106% | 47.5% | 99.4% | 70.7% | -36.4% (active) | 74.6% | 95.4% | 60.5% | 93.7% |  | 
O=C1c2c(Cl)c(Cl)c(Cl)c(Cl)c2C(=O)C2(Cl)CC=CCC12Cl (stereo not drawn) |  | -32.2% (active) | 95.7% | -59.1% (active) | -58.7% (active) | -93.5% (active) | 46.7% | 32.7% | -38.3% (active) | 43.6% | 21.5% | -68.7% (active) | -57.5% (active) | -90.2% (active) | -43% (active) | -6.67% (active) | -34.9% (active) | 105%
COc1cc(-c2nn(-c3cccc(NC(=O)Nc4ccc(Cl)c(Cl)c4)c3)cc2-c2ccncc2)ccc1Cl |  | -11.6% (active) | 38% | 19.8% | 23.9% | -10% (active) | -6.95% (active) | 0.321% (active) | 2.98% (active) | 6.23% (active) | -45.8% (active) | 13.4% | 1.73% (active) | 8.67% (active) | 2.84% (active) | 1.3% (active) | -17.2% (active) | 11.8%
COc1ccc(/C=C/c2c(C(C)=O)c(C)nc3ccccc23)cc1 |  | 60.2% | 77% | 70.1% | 76.7% | 97.6% | 106% | 86.6% | 39.5% | 61.6% | 69.1% | 86.8% | 85.8% | 70.8% | 93.3% | 93% | 85.2% | 80.8%
